Screening results (PubChem)
Glioma ERSR ind: qHTS for Inducers of the Endoplasmic Reticulum Stress Response (ERSR) in Human Glioma: qHTS; U87-MG GRP78 promoter luciferase reporter, 16 h; AID 602332, 2012; Potency, µM, without a hit: top-dose activation, actives largely listed as activators; 420,000 tested, 0.02% active; further: series mostly up to about 76 µM; % of control where 0% means no effect; nearly all actives have a fitted effect of over 35% in size
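ERSR induction read as luciferase luminescence (Bright-Glo, 10 min at room temperature) in stably transfected human U87-MG glioma cells exposed to compounds for 16 h, using GRP78 as sensor.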
FUS suppressor: qHTS for Suppressors of FUS Proteinopathy: Primary screen using FUS-linked yeast assay | S. cerevisiae FUS-expressing, growth rescue, OD600, 24 h | Potency, µM (titrated, usually from 76.6 µM), hits mostly activators | 390,000 tested, 0.24% active | AID 1347120, 2019;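 further: plate controls were DMSO vehicle for no effect and reference control for full effect; nearly all actives have a fitted effect of over 55% in size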
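FUS-expressing yeast, raffinose-pregrown, induced in 2% galactose minimal medium at OD 0.005; compounds in a dilution series, 24hr at 30C. Growth restoration read as absorbance at 600 nm. CP55940 positive control, DMSO negative.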
aSyn rescue: qHTS of alpha-syn Inhibitors; 370,000 tested, 0.14% active; Yeast expressing alpha-synuclein, growth rescue, BacTiter-Glo, 24 h; Potency, µM (top dose mostly 46.1 µM), for the others: at the top dose growth rescue (activation), usual class: activators; further: % of control where 0% means no effect; nearly all actives have a fitted effect of over 65% in size
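Screening used galactose-induced yeast with toxic alpha-synuclein levels, exposed to compound for 24 hr at 30 deg C. Cell growth, read with BacTiter-Glo luminescence, gave the measured signal.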
MBNL1-CUG inh: qHTS Assay for Inhibitors of MBNL1-poly(CUG) RNA binding | 280,000 tested, 0.036% active | AID 2675, 2010 | Muscleblind-like protein 1 (Homo sapiens), Q9NR56 | Potency, µM (series often up to 57.5 µM), inactives show top-dose activity change, negative = inhibition, usual class: inhibitors | TR-FRET MBNL1-His/biotin-(CUG)12 binding, 665/545 ratio; active means well fitted inhibition curve with a large enough effect in the signal ratio, with a control signal flat, not every such curve was filed as active; inconclusive means small, poorly fitted or top-dose-only effect, or effect the other way, or a change in a side signal; inactive means no such curve, though single readings can be large or run the other way; the % refers to the signal ratio; further: on the % scale 0 is the no-effect control and ±100 the full control effect
Target sequence (Q9NR56 whole entry, looked up): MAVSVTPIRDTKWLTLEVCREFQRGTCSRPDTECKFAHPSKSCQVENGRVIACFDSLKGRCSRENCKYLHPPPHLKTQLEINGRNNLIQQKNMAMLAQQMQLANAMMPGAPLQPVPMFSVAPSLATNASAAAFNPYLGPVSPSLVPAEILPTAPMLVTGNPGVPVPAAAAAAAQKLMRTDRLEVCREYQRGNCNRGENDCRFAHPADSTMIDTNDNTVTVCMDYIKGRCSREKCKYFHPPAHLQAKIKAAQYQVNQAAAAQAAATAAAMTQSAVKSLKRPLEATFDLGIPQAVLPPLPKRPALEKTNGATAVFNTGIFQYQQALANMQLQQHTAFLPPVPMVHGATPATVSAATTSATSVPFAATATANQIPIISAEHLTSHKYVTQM
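Compounds (final 92 nM to 58 uM) are added to His-tagged MBNL1 and biotin-(CUG)12, then terbium anti-His antibody and streptavidin-XL665 (5 nM final). After 60 min at room temperature, the 665/545 nm ratio is read.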
TDP-43 yeast inh: qHTS of TDP-43 Inhibitors; TDP-43 expressing yeast growth rescue, BacTiter-Glo, 24 h; Potency, µM (doses to about 46.1 µM), for the others: top-dose growth rescue (activation), hits mostly activators; 410,000 tested, 1.8% active; further: % of control where 0% means no effect; nearly all actives have a fitted effect of over 50% in size
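Luminescence from BacTiter-Glo reports growth of TDP-43-expressing yeast after 24 hr at 30 deg C with compound. Cells were raffinose-pregrown to mid-log, then seeded in galactose medium at OD600=0.02.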
Abeta rescue: qHTS for compounds that reverse cellular toxicity of Amyloid beta (A-beta) peptide in yeast: Primary Screen. Potency, µM (series often up to 46.1 µM), usual class: activators. AID 1347071, 2019. 410,000 tested, 0.063% active. yeast expressing A-beta42, growth rescue, OD600, 48 h; response scale: 0% DMSO, 100% iron-clioquinol control; further: nearly all actives have a fitted effect of over 55% in size
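Yeast growth medium received pinned compounds, then yeast cells expressing toxic A-beta were added; plates incubated at 30 C for 48 hr. Growth read as absorbance at 600 nm, normalized to DMSO and equimolar FeCl3 plus clioquinol controls.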
The depositor's hits bear a star; i = inactive; ? = inconclusive; nt = no result shown. An excerpt weighted towards active compounds, which were near 2% of everything screened. Unless noted, the call rests on the fitted dose curve; in most records, active means well fitted curve in the direction sought with a large enough effect; inconclusive means small, poorly fitted or top-dose-only effect, or another doubt; inactive means no such curve, though single readings can be large; an effect the other way counts as inactive or inconclusive. Potency means the concentration at half of the fitted maximal effect.

SMILES	Glioma ERSR ind	FUS suppressor	aSyn rescue	MBNL1-CUG inh	TDP-43 yeast inh	Abeta rescue
CCOC(=O)c1ccc(NS(=O)(=O)c2ccc(Br)s2)cc1	-3%	i	nt	nt	18µM*	i
Cc1ccccc1N1C(=O)c2cccc3cccc(c23)C1=O	-4%	i	-22%	?	20µM*	i
Cc1cc(-c2cc(F)cc3c2OC(CNC(=O)[C@@H]2CCC(=O)N2)C3)ccc1F (some centres not stated)	-7%	nt	nt	nt	nt	nt
O=C(c1cccc(Cl)c1)N1c2ncnn2C2(CCCCC2)[C@@H]2CCCC[C@@H]21	-2%	i	nt	nt	13µM*	i
CC(=O)c1ccccc1OC(=O)c1ccc([N+](=O)[O-])o1	1%	i	?	?	10µM*	i
CC1(C(=O)NS(=O)(=O)c2ccc(Br)cc2)CCN1C(=O)C1(c2ccccc2)CC1 (configuration not stated)	-1%	i	6%	nt	?	i
Cc1ccc(-c2ccnc(-n3ncc(C(=O)NC[C@@H]4CCCN5CCCC[C@H]45)c3C3CC3)n2)o1	-5%	nt	nt	nt	nt	nt
O=C(Cn1cncn1)NCC1Cc2cc(-c3ccsc3)cc(Cl)c2O1 (configuration not stated)	-3%	nt	nt	nt	nt	nt
Cc1cc(Nc2ccc(C)c(Cl)c2)n2nc(Cc3ccccc3)nc2n1	-2%	i	nt	nt	22µM*	i
O=C1[C@H](Cc2ccccc2)NC/C=C\C[C@@H](c2ccc(Cl)cc2)N1Cc1ccccc1	-11%	nt	nt	nt	nt	nt
Cc1cccc(CS(=O)(=O)c2ncc(Cl)c(C(=O)NCc3ccccc3)n2)c1	-13%	i	19%	1%	7.9µM*	i
Nc1ccc(O)c2c1C(=O)c1ccccc1C2=O	-2%	i	-1%	?	-6%	i
CCOc1ccc(CCNC(=O)c2ccc3[nH]ccc3c2)cc1OCC	nt	i	nt	nt	nt	nt
NC(=O)[C@H](Cc1cc2ccccc2s1)NC(=O)[C@@H]1CC2(CC(c3cccc(NC(=O)[C@@H]4CCC(=O)N4)c3)=NO2)CN1C(=O)/C=C/Sc1ccccc1 (some centres not stated)	-2%	28µM*	2%	-9%	0%	i
CN1CCCC(CNC(=O)c2cnn(-c3nccc(-c4cccs4)n3)c2C2CC2)C1 (configuration not stated)	-3%	nt	nt	nt	nt	nt
COc1ccc(CNC(=O)C2(CC3CC(c4ccccc4)=NO3)CCN(C(=O)Cc3ccc(F)cc3)CC2)cc1 (configuration not stated)	-1%	i	5%	nt	8%	i
O=C(COc1ccccc1)OCC(=O)c1ccc(O)cc1O	0%	i	4%	nt	25%	13µM*
Cc1cccc(C)c1NC(=O)CN(C)S(=O)(=O)c1ccc2[nH]c3c(c2c1)CCCC3	-3%	i	nt	nt	-6%	i
O=C(Nc1ccc2c(c1)OCO2)OC1CCC12CCCCC2 (configuration not stated)	nt	i	nt	nt	nt	nt
O=C(NNC(=O)c1ccc(Cl)cc1Cl)c1csc(-c2cccnc2)n1	1%	i	5%	0%	0%	i
Cc1ccc(OCC(=O)N/N=C\c2c(C)[nH]n(-c3ccccc3)c2=O)c([N+](=O)[O-])c1	3%	?	20µM*	5%	0%	?
Cc1cc([N+](C)(C)C)cc(C)c1/C=C/c1ccnc2ccccc12	-4%	nt	-40%	nt	nt	nt
Nc1cc(N2CCCC2)c(Cl)cc1[N+](=O)[O-]	-2%	i	16%	?	11µM*	i
CCC[C@H]1[C@@H](NC(=O)C#Cc2ccccc2)CC[C@@]23CCCN2C(=O)CCC[C@@H]13	nt	i	nt	nt	nt	nt
Fc1ccc(-c2cc(C(F)(F)F)nc(NCC3CCCO3)n2)cc1 (configuration not stated)	-1%	i	-17%	-8%	?	i
SMILES	Glioma ERSR ind	FUS suppressor	aSyn rescue	MBNL1-CUG inh	TDP-43 yeast inh	Abeta rescue
O=C(NCc1ccccc1C(F)(F)F)C1CC(c2ccccc2[N+](=O)[O-])=NO1 (configuration not stated)	-2%	i	4%	10%	13µM*	i
CN(C)c1nc(Cl)nc(N(C#N)CCOc2ccccc2)n1	0%	i	1%	-3%	11µM*	i
Cn1nc(C(=O)NCc2ccc(F)cc2)c2c1-c1ccccc1SC2	1%	i	nt	nt	18µM*	i
c1ccc(-c2ncnc3ccccc23)cc1	-2%	nt	-3%	nt	13µM*	i
N/C(=N\OC(=O)c1cccc(F)c1)c1ccccn1	1%	i	-3%	-4%	3.2µM*	i
Cn1nc(C(=O)N2CCN(c3ccccc3F)CC2)c2c1-c1ccccc1SC2	-2%	i	nt	nt	18µM*	i
COc1cccc(NC=C2C(=O)OC3(CCCCC3)OC2=O)c1	0%	nt	4%	-11%	25µM*	i
O=C(c1ccco1)N1CCN(c2nc3c(Cl)cccc3s2)CC1	1%	i	nt	nt	?	i
COc1ccccc1-c1cc2ccccc2[nH]1	1%	i	-16%	-7%	16µM*	i
N#Cc1cnc(SCCc2ccccc2)nc1N	0%	i	1%	-5%	13µM*	i
CC1(C(=O)NS(=O)(=O)c2ccc(Cl)cc2)CCN1C(=O)C1(c2ccccc2)CCCC1 (configuration not stated)	0%	i	-10%	nt	14µM*	i
COc1ccc(C(=O)C2(C(=O)NCCO)CC(c3ccccn3)=NO2)cc1 (configuration not stated)	nt	i	nt	nt	nt	nt
Cc1ccc(NC(=O)C2CCN(c3nnc(-n4cccc4)s3)CC2)cc1C	nt	i	nt	nt	nt	nt
CCOC(=O)N1CCN(C(=O)CN(C2CCCCC2)S(=O)(=O)c2ccc(C)cc2)CC1	-3%	i	4%	4%	?	i
COc1ccc(OCc2nc3ccccc3n2C(C)c2ccccc2)cc1 (configuration not stated)	0%	i	nt	nt	13µM*	?
O=C(c1ccccc1Cc1ccccc1)N1CCN(S(=O)(=O)c2ccccc2Br)CC1	-3%	i	?	nt	13µM*	i
CC[C@@H](CCC1CCCCC1)CN(c1ccccc1)S(C)(=O)=O	nt	i	nt	nt	nt	nt
CN1CCN(CC(=O)N2N=C(c3cccs3)CC2c2ccco2)CC1 (configuration not stated)	-3%	nt	-12%	?	-5%	i
CCc1ccccc1NC(=O)C1C(c2ccccc2)C1(Cl)Cl (configuration not stated)	-4%	i	-11%	-6%	25%	i
CCCCCCCCN1[C@@H](CC(=O)O)c2ccc(/C=C/C(=O)O)cc2S1(=O)=O	-4%	nt	nt	nt	nt	nt
